A selection: hits, their analogues and other compounds. The true share with any hit is near 10%.
JMJD2A Tudor: blocks the human JMJD2A Tudor domain; 390,000 compounds, 4.4% hits; AlphaScreen JMJD2A-Tudor / H3K4me3 peptide binding; Potency, µM (highest dose often 114 µM), most hits filed as inhibitors; AID 504339; O75164; note: nearly all actives have a fitted effect of over 50% in size
BAZ2B block: blocks human BAZ2B; AID 504333; AlphaScreen BAZ2B-H3K14Ac peptide displacement; 360,000 compounds, 4.4% hits; Potency, µM (highest dose often 114 µM), most hits filed as inhibitors; note: nearly all actives have a fitted effect of over 60% in size
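Protein-peptide AlphaScreen: BAZ2B 50 nM, b-H3K14Ac 50 nM, 1x PBS pH 7.4 + 0.01% Tween-20. Preincubation 30 min RT; cpd 30 min RT (top 110 uM); beads 20 min RT, light-protected.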
HP1b binding inh: inhibitors of HP1-beta chromodomain binding to methylated histone tails. P83916. AlphaScreen HP1-beta / biotin-H3K9me3 peptide binding. Potency, µM (titrated, usually from 114 µM), most hits filed as inhibitors. 390,000 compounds, 0.56% hits; note: nearly all actives have a fitted effect of over 70% in size
Target sequence (P83916 whole entry, looked up): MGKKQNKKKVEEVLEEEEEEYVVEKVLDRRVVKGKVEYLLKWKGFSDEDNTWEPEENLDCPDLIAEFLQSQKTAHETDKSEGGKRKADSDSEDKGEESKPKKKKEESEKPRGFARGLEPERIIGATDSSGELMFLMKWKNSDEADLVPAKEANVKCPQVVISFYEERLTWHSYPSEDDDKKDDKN
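Compound inhibition of the preformed complex between 50 nM HP1-beta and 50 nM biotinylated H3K9me3 peptide was read by AlphaScreen. Buffer was PBS pH 7.4 with 0.01% Tween-20. Incubations ran 30 min at room temperature, with 10 ug/mL donor/acceptor beads.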
G9a inh: inhibitors of human histone lysine methyltransferase G9a; Q96KQ7; G9a H3K9 monomethylation, AlphaScreen, 2 h; Potency, µM (titrated, usually from 102 µM), usual class: inhibitors; 350,000 compounds, 8.8% hits; AID 504332; note: nearly all actives have a fitted effect of over 75% in size
Target sequence (Q96KQ7 913-1193 limits assumed): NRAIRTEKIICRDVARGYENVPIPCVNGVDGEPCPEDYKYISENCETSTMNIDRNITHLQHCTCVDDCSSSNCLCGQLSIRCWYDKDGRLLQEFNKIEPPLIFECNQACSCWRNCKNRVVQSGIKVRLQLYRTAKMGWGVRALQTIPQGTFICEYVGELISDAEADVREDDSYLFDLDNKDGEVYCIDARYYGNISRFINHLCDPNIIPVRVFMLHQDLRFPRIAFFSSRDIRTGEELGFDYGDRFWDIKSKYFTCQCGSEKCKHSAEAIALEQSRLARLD
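Step 1: enzyme (final 20 nM) with compound, 15 min RT. Step 2: substrate peptide 500 nM and SAM 20 uM, 2 h RT. Step 3: anti-H3K9me1 antibody and AlphaScreen beads, 10 min, then plate read.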
CtBP-E1A inh: inhibitors of CtBP/E1A interaction; activity change, % (concentration not given with the values); AID 651724; 340,000 compounds, 0.49% hits; AlphaScreen GST-E1A/His-CtBP binding, 1536-well; hits give low values; in the data active = activity change below about -65%; inconclusive = mostly about -30% to -63%
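Protein mix (5X: 125 nM each GST-E1A, His-CtBP) was incubated with pinned compound 2 h at 37 deg C in dark, in 50 mM Tris pH 8.0 buffer with 300 mM NaCl. Glutathione donor and nickel acceptor beads followed; AlphaScreen signal read after 1 h.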
Six1-Eya2 inh: inhibitors of human Six1/Eya2 interaction; Q15475+O00167; AlphaScreen GST-Six1/His-Eya2 binding, biochemical; hits give low values; activity change, % (test concentration not listed); 360,000 compounds, 0.56% hits; AID 651725; in the data active = activity change below about -65%; inconclusive = mostly about -30% to -63%
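Six1/Eya2 binding was read as AlphaScreen signal after compounds were pinned into GST-Six1 plus His-tagged Eya2 (5X stock 250/500 nM) in pH 8.0 Tris/NaCl/TCEP buffer, beads added, then incubated 1 h, 37 C, dark.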
Numbers stand for hits; n = inactive; u = inconclusive; x = not tested or not shown; [ ] = dose if it differs, or a comment. Unless noted, calls come from the whole dose curve; as a rule, active = well fitted inhibition curve with a large enough effect; inconclusive = small, poorly fitted or top-dose-only effect; inactive = no such curve, though single readings can be large or run the other way.

SMILES | JMJD2A Tudor | BAZ2B block | HP1b binding inh | G9a inh | CtBP-E1A inh | Six1-Eya2 inh
O=C(O)c1c(Cl)cccc1Nc1ccccc1 | n | x | n | x | n | n
CN=C1C([N+](=O)[O-])=CC=C2C1=NC1(CCCCC1)N2O | n | u | n | u | n | n
Cc1cc(NC(=O)c2ccc([N+](=O)[O-])o2)ccc1NC(=O)c1ccco1 | n | u | n | 79.4µM | n | n
CS/C(=N\S(=O)(=O)c1ccc(F)cc1)c1ccccc1 | n | x | n | x | x | x
COc1ccc(C)cc1NS(=O)(=O)c1cnc(N)nc1 | n | n | n | n | x | x
COc1ccc(-n2c(Cc3cccn3C)nnc2SCC(=O)Nc2ccccc2OC)cc1 | n | u | n | 45µM | n | n
Oc1ccc2ccccc2c1SSc1c(O)ccc2ccccc12 | x | x | x | 6.7µM | x | x
O=C1N(Cc2cccnc2)C[C@@H]2C[C@@H](c3ccc(C(F)(F)F)cc3)N3CCC[C@@]123 | n | n | n | u | n | n
CCOc1ccc(N(C(C)C(=O)NN=C2CCCCCCC2)S(C)(=O)=O)cc1 (stereo unspecified) | n | n | n | n | n | n
CCOC(=O)C1CCN(S(=O)(=O)c2ccc3c4c2CC(=O)N4CC(C)S3)CC1 (stereo unspecified) | n | n | n | 35µM | n | n
Cc1cc2c(cc(C(=O)NCc3cccnc3)n2Cc2ccc(Cl)cc2)o1 | 50.1µM | u | n | u | n | n
Nc1ccc(C(=O)N2CCN(S(=O)(=O)c3ccc(Br)cc3)CC2)cc1[N+](=O)[O-] | u | n | n | 45µM | n | n
Cc1cccc(-c2nc3nc(C)cc(NC(C)c4ccccc4)n3n2)c1 (stereo unspecified) | n | n | n | n | x | x
COc1ccc(NC(=S)NC(NC(=O)c2cccc(Cl)c2)C(Cl)(Cl)Cl)c([N+](=O)[O-])c1 (stereo unspecified) | 22µM | u | u | u | n | n
CC1CCN(C(=S)c2ccc(O)cc2)CC1 | n | n | n | 35.5µM | n | n
Cc1cc(-c2nn3c(-c4ccccc4)nnc3s2)c2ccccc2n1 | n | n | n | 2.2µM | u | u
COc1ccc(C(=S)Nc2ccc(N(C)C)cc2)cc1 | u | u | u | u | n | n
O=C(CSc1ncc(-c2ccccc2)n1C1CCCC1)N1CCc2ccccc21 | n | u | n | 32µM | n | n
O=C(O)C(Cc1cn[nH]n1)=NO | 7.9µM | 25µM | u | 6.3µM | x | n
N#C/C(=C/c1ccc(N2CCOCC2)o1)c1ccc(Br)cc1 | 56µM | 45µM | u | 7.9µM | n | n
COc1ccc(Nc2c3c(nc4ccc(NC(=O)/C=C/c5cccc(OC)c5OC)cc24)CCCC3)cc1OC | 14µM | 10µM | u | 11µM | x | x
O=C(NCc1ccccc1)C(c1ccccc1F)n1c(=O)c(-c2cc3ccccc3[nH]2)nc2ccccc21 (stereo unspecified) | x | x | x | x | n | n
CCOC(=O)C(=O)NCc1ccc(/C=C2/N=C(C)C(C(=O)OCC)=C2O)o1 | n | n | n | x | n | n
CCC(=O)Oc1ccc2oc(=O)cc(C)c2c1 | n | n | n | n | n | n
CN1CCc2c(sc(NC(=O)c3cc(Cl)sc3Cl)c2C(N)=O)C1 | n | n | n | x | n | n
SMILES | JMJD2A Tudor | BAZ2B block | HP1b binding inh | G9a inh | CtBP-E1A inh | Six1-Eya2 inh
Cc1nc(-c2ccc(NC(=O)Cc3ccccc3)cc2)cs1 | n | n | n | n | n | n
CCc1nc(SCC(=O)NNC(=O)c2ccc(OC)cc2)c2ccccc2n1 | 50µM | n | n | n | n | n
O=C(CSc1nncn1-c1ccccc1)Nc1ccc(N2CCOCC2)cc1 | 10µM | n | n | x | n | n
CCOc1ccc(CCNS(=O)(=O)c2cc3c(cc2C)NC(=O)CO3)cc1OCC | n | n | n | x | n | n
Cc1cc2nc(CS)[nH]c2cc1C | n | n | n | 10µM | x | n
O=C(Nc1ccc(-c2n[nH]c(=S)o2)cc1)c1ccccc1 | u | n | n | 31.6µM | x | n
N#CCCN(Cc1ccccc1)C(=S)NC(=O)c1ccccc1 | u | n | n | u | n | n
CC1CC(C)C[N+](=C2C=C(N3CCCC3)CC(C)(C)C2)C1 (stereo unspecified) | 18µM | n | u | u | n | n
CCN1CCN(C(=O)/C=C/c2ccc(C)o2)CC1 | n | n | n | 10µM | n | n
COc1ccc(NC(=S)N2CCN(S(=O)(=O)c3ccc(C)cc3)CC2)cc1 | n | u | n | x | n | n
C=CCNCCOCCOc1ccccc1-c1ccccc1 | 50µM | 79µM | n | x | x | n
Cc1cc(C)c(S(=O)(=O)/N=C2/C=C(Sc3ncn[nH]3)C(=O)c3ccccc32)cc1C | u | 45µM | u | 1.4µM | n | n
CC(C)S(=O)(=O)N1CCCC(c2cc(C(=O)NCc3ccccc3)no2)C1 (stereo unspecified) | x | x | x | x | n | n
COc1ccccc1-c1ccc(SCC(=O)NCCc2ccccc2)nn1 | n | n | n | n | n | n
CCN(Cc1cc(=O)[nH]c2ccccc12)C(=O)c1ccc(C)cc1 | n | n | n | n | x | n
COc1ccccc1NS(=O)(=O)c1ccc(NN=C2CCCCC2)c([N+](=O)[O-])c1 | u | 8.9µM | u | 25µM | n | u
COc1cccc(/C=C2/CCC(CN(C)C)C2=O)c1 (stereo unspecified) | 79µM | x | u | x | n | n
COC(=O)CCc1sc(Nc2ccccc2)nc1-c1ccc(OC)cc1 | u | u | n | 11µM | n | n
COc1ccccc1-c1csc(C(O)c2cccc(Cl)c2)n1 (stereo unspecified) | x | x | x | x | n | n
CCN(CC)S(=O)(=O)c1cc(-c2nn(C)c(=O)c3ccccc23)ccc1C | u | 50.1µM | n | u | n | n
CC(=O)N1CCc2cc(C(=O)CN3CCCCC3)ccc21 | n | n | n | 50.1µM | n | n
O=C(COC(=O)Cn1cnc2ccccc2c1=O)NCCC1=CCCCC1 | n | n | n | 11.2µM | n | n
O=C(c1cc(-c2ccncc2)nc2ccc(Cl)cc12)N1CCN(Cc2ccc3c(c2)OCO3)CC1 | u | 39.8µM | n | u | n | n
O=C(CSc1nc(-c2cccs2)nc2cc(=O)[nH]n12)Nc1cccc(C(F)(F)F)c1 | n | 50µM | n | n | x | x

Bioassay records (PubChem)
